Some test systems named below: KIT-autoinhibited; KIT; LATS1; LATS2; LCK; LIMK1; LIMK2; LRRK2(G2019S); LRRK2; LTK; LYN; MAK; MAP3K15; MAP3K1; MAP3K2; MAP3K3; MAP3K4.
Holding throughout (settings): Compound Concentration (nM):1000
The next assay relates to T1, LKB1.
T1 construct: gene STK11

The next assay has as its system T2, LOK.
T2 construct: gene STK10

For the next assay, the system named is T3, LZK.
T3 construct: gene MAP3K13
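Also: KINOMEscan scanMAX binding as percent activity remaining versus control; lower means stronger binding.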

Regarding `CCn1c(-c2nonc2N)nc2c(C#CC(C)(C)O)nc(OCCNC)cc21.Cl` [GSK949675], the “Percent Control” value in the assay on KIT-autoinhibited was 100%; in the assay with KIT, 100%; in the assay on LATS1 it was 65%; with LATS2, 11%; in the assay on LCK, 100%; in the assay with LIMK1, 100%. Also, the “Percent Control” value in the assay on LIMK2 was 100%; in the assay with LKB1, 70%; in the assay with LOK, 100%; in the assay on LRRK2(G2019S), 100%; in the assay with LRRK2 it was 100%; in the assay on LTK, 100%. Besides, the “Percent Control” value in the assay with LYN was 100%; with LZK it was 91%; in the assay with MAK it was 100%; in the assay on MAP3K15 it was 100%; in the assay with MAP3K1 it was 100%; in the assay with MAP3K2, 6.9%. In addition, the results for the “Percent Control” value with MAP3K3 and in the assay with MAP3K4 were 28% and 100%, respectively.
As for `COC(=O)Nc1nc2ccc(Oc3ccc(NC(=O)Nc4cc(C(F)(F)F)ccc4F)cc3)cc2s1.Cl` [GW693917A], the “Percent Control” value in the assay on KIT-autoinhibited was 87%; in the assay with KIT it was 0.5%; in the assay on LATS1, 100%; in the assay with LATS2, 80%; with LCK it was 2.2%; in the assay with LIMK1, 43%. Also, the “Percent Control” value in the assay on LIMK2 was 62%; in the assay on LKB1 it was 100%; in the assay on LOK, 0.6%; in the assay with LRRK2(G2019S), 74%; in the assay on LRRK2, 39%; in the assay with LTK it was 18%. Also, the “Percent Control” value in the assay on LYN is 19%; in the assay with LZK it was 78%; with MAK, 100%; with MAP3K15, 100%; in the assay with MAP3K1 it was 53%; in the assay on MAP3K2, 92%. In addition, the entries for the “Percent Control” value in the assay on MAP3K3 and with MAP3K4 were 79% and 80%, respectively.
`CCc1ccc(Oc2nccc(-c3c(-c4ccc(F)cc4)ncn3C3CCNCC3)n2)cc1` [SB-242719]: the “Percent Control” value with KIT-autoinhibited is 100%; with KIT, 83%; in the assay with LATS1, 100%; in the assay with LATS2, 70%; in the assay on LCK, 74%; with LIMK1, 75%. The “Percent Control” value in the assay with LIMK2 is 100%; in the assay on LKB1, 84%; with LOK, 97%; in the assay with LRRK2(G2019S) it was 83%; with LRRK2, 100%; in the assay on LTK it was 95%. Further, the “Percent Control” value in the assay with LYN is 100%; in the assay on LZK it was 95%; with MAK, 100%; in the assay with MAP3K15, 91%; in the assay on MAP3K1 it was 67%; in the assay on MAP3K2, 98%. Moreover, the “Percent Control” value in the assay with MAP3K3 is 66%; in the assay on MAP3K4, 93%.
For `Cl.O=C(Nc1ccc(Oc2ccc3[nH]c(NC(=O)c4ccco4)nc3c2)cc1)Nc1cc(C(F)(F)F)ccc1F` [GW683134A], the “Percent Control” value is 83% in the assay with KIT-autoinhibited; 0.4% in the assay with KIT; 100% in the assay with LATS1; 97% with LATS2; 6.3% in the assay with LCK; 76% with LIMK1. Moreover, the “Percent Control” value in the assay on LIMK2 was 84%; with LKB1 it was 87%; in the assay with LOK, 0.1%; in the assay on LRRK2(G2019S), 66%; with LRRK2, 28%; in the assay on LTK, 6.2%. The “Percent Control” value with LYN is 29%; with LZK it was 100%; in the assay on MAK it was 100%; in the assay with MAP3K15 it was 90%; in the assay on MAP3K1, 53%; with MAP3K2 it was 100%. In addition, the results for the “Percent Control” value with MAP3K3 and with MAP3K4 were 85% and 86%, respectively.
Turning to `COc1ccc(COc2ccc(Cc3cnc(N)nc3N)cc2OC)cc1` [GW632580X], the “Percent Control” value in the assay on KIT-autoinhibited is 91%; with KIT, 95%; with LATS1 it was 100%; with LATS2 it was 100%; in the assay on LCK, 87%; with LIMK1 it was 79%. Further, the “Percent Control” value is 91% in the assay on LIMK2; 100% in the assay with LKB1; 88% in the assay on LOK; 95% in the assay with LRRK2(G2019S); 83% in the assay on LRRK2; 86% in the assay with LTK. In addition, the “Percent Control” value in the assay with LYN is 100%; in the assay with LZK it was 77%; in the assay on MAK, 89%; in the assay with MAP3K15, 95%; in the assay with MAP3K1, 65%; with MAP3K2, 97%. Moreover, the entries for the “Percent Control” value in the assay with MAP3K3 and in the assay with MAP3K4 were 91% and 90%, respectively.
With `COc1cc(C=NNc2ncnc3c2cnn3-c2ccccc2)ccc1O` [GW513184X], the “Percent Control” value was 100% with KIT-autoinhibited; 42% in the assay with KIT; 90% in the assay with LATS1; 100% in the assay with LATS2; 34% with LCK; 100% with LIMK1. Further, the “Percent Control” value in the assay on LIMK2 was 100%; in the assay on LKB1 it was 69%; in the assay on LOK it was 100%; with LRRK2(G2019S) it was 100%; in the assay on LRRK2, 100%; in the assay on LTK it was 100%. Besides, the “Percent Control” value in the assay with LYN was 74%; in the assay with LZK, 98%; in the assay with MAK, 78%; in the assay on MAP3K15 it was 100%; with MAP3K1, 100%; with MAP3K2, 99%. Further, the “Percent Control” value in the assay on MAP3K3 turned out to be 73%; with MAP3K4, 100%.
Take `COc1ccc2[nH]c3c4[nH]c5ccc(OC)cc5c4c4c(c3c2c1)C(=O)NC4=O` [GW296115X]: the “Percent Control” value was 72% in the assay with KIT-autoinhibited; 24% with KIT; 100% in the assay on LATS1; 43% with LATS2; 85% in the assay on LCK; 91% in the assay on LIMK1. In addition, the “Percent Control” value in the assay on LIMK2 is 81%; in the assay with LKB1, 99%; in the assay with LOK, 88%; in the assay with LRRK2(G2019S) it was 2.6%; in the assay on LRRK2, 2.8%; in the assay with LTK it was 58%. Further, the “Percent Control” value with LYN is 69%; in the assay on LZK, 77%; in the assay on MAK it was 82%; with MAP3K15, 64%; with MAP3K1 it was 71%; with MAP3K2 it was 85%. The “Percent Control” value with MAP3K3 is 59%; with MAP3K4, 100%.
For the compound `CCS(=O)(=O)c1ccc(OC)c(Nc2ncc(-c3cccc(F)c3)o2)c1` [GW621970X], the “Percent Control” value was 14% in the assay on KIT-autoinhibited; 13% in the assay on KIT; 94% in the assay on LATS1; 100% in the assay on LATS2; 25% in the assay with LCK; 100% with LIMK1. In addition, the “Percent Control” value in the assay on LIMK2 is 100%; with LKB1 it was 100%; in the assay on LOK, 100%; in the assay with LRRK2(G2019S), 100%; in the assay on LRRK2, 90%; with LTK, 100%. The “Percent Control” value was 36% in the assay with LYN; 100% in the assay on LZK; 100% with MAK; 95% in the assay with MAP3K15; 80% in the assay on MAP3K1; 100% in the assay with MAP3K2. Further, the “Percent Control” value in the assay with MAP3K3 and in the assay with MAP3K4 was 100% each time.
Take `C[C@@H](Oc1cc(-n2cnc3ccc(OC4CCN(C)CC4)cc32)sc1C(N)=O)c1ccccc1Cl` [GSK579289A]: the “Percent Control” value is 81% in the assay on KIT-autoinhibited; 32% in the assay on KIT; 100% with LATS1; 65% with LATS2; 82% in the assay with LCK; 100% in the assay with LIMK1. Further, the “Percent Control” value in the assay with LIMK2 was 100%; in the assay on LKB1, 100%; in the assay on LOK it was 3.3%; in the assay on LRRK2(G2019S), 75%; with LRRK2, 77%; in the assay on LTK, 24%. For the same compound, the “Percent Control” value with LYN was 93%; with LZK, 78%; in the assay with MAK, 100%; in the assay on MAP3K15, 95%; in the assay on MAP3K1, 41%; in the assay with MAP3K2, 83%. For the same compound, the “Percent Control” value in the assay with MAP3K3 amounted to 65%; with MAP3K4, 67%.
As for `CN1CCN(C(=O)c2ccc(NC(=O)Nc3ccc(N(C)c4ccnc(Nc5ccc(CS(C)(=O)=O)cc5)n4)cc3)cc2)CC1.Cl` [GW830263A], the “Percent Control” value was 35% with KIT-autoinhibited; 0% in the assay on KIT; 68% with LATS1; 59% with LATS2; 85% in the assay with LCK; 61% with LIMK1. Besides, the “Percent Control” value with LIMK2 was 43%; in the assay with LKB1 it was 76%; in the assay on LOK it was 0.4%; in the assay with LRRK2(G2019S), 71%; in the assay on LRRK2, 74%; in the assay on LTK it was 85%. Further, the “Percent Control” value is 71% in the assay on LYN; 70% in the assay on LZK; 64% in the assay with MAK; 86% in the assay with MAP3K15; 83% in the assay with MAP3K1; 38% in the assay with MAP3K2. Further, the “Percent Control” value with MAP3K3 came to 57%; in the assay on MAP3K4, 4%.

The record behind these values is publication PMC7826789 (International Journal of Molecular Sciences, 2021).
